In assay [1] the target is T1, Aspartate--tRNA(Asp/Asn) ligase (Mycobacterium tuberculosis (strain ATCC 25618 / H37Rv)) (UniProt P9WFW3). Further: in the data most compounds retested in dose-response had high values.
T1 sequence (whole entry): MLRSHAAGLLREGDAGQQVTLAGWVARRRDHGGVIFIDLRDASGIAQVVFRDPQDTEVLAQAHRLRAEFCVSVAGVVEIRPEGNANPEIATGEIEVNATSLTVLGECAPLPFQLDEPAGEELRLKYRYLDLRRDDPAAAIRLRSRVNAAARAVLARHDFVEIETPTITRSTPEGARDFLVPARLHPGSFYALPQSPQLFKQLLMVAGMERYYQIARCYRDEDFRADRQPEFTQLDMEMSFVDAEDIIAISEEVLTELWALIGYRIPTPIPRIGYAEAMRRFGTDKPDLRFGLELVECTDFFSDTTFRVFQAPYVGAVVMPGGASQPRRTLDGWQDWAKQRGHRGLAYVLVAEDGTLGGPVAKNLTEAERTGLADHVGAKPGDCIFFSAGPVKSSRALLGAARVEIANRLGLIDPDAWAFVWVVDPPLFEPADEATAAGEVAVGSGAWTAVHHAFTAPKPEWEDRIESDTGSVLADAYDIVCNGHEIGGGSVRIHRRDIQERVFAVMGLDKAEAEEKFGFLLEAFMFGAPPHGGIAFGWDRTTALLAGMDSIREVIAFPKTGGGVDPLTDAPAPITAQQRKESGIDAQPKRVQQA
The experiment in a line: Assay for Asp RNA synthetase-1 from Mycobacterium tuberculosis. Details: scale not given: direction of the effect not stated beside the values. The class given is functional. The note with it: 30 µM.

For assay [2], the target named is Shiga toxin 2 (Escherichia coli O157:H7) (UniProt P09385+P09386). The experiment in a line: E. coli 0.157:H7 Shiga Toxin SOP - stx2 screening assay. The following applies: 30 µM. The class given is functional. Details: scale not given: direction of the effect not stated beside the values.

As for `CN(C)c1cc2c(nn1)CCN(C(=O)C1CCc3ccccc31)C2` (stereo unspecified), the Percent Effect in assay [1] came out at 5.85%; in assay [2], 5.96%.
Turning to `COCc1nc(N(C)C)ncc1C(=O)NC(C)C`, the results for the Percent Effect in assay [1] and in assay [2] were -0.697% and -16.3%, respectively.
Regarding `Cc1cc(C)n(C2CCCN(C(=O)C3=NN(C)C(=O)CC3)C2)n1` (stereo unspecified), the Percent Effect in assay [1] turned out to be 0.706%; in assay [2] it was 17.2%.
